In the supplement of paper PMC10723795:
± gives the standard deviation of the averaged measurements.

Test system: BJ5TA
Experiment: nucleolar normality score relative to DMSO (fraction of DMSO control); RPE1 is a non-cancer human cell line; higher = more normal nucleoli (less nucleolar stress)
Protocol: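 Selected screen hits were validated in hTERT lines (BJ5TA, CHON-002, RPE1) and cancer lines (DLD1, HCT116). Cells were immunostained for nucleolin and UBF and the nucleolar normality score was measured per field of view, with 4 fields per drug. Scores are normalized to each cell line's own DMSO control. Dose and time are not stated for this panel.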

Going from `CN(C)CCNC(=O)c1cccn2c(=O)c3cc4ccccc4cc3nc12` to `Cc1cnc(CNC(=O)c2c(=O)c3ccc(N4CCCN(C)CC4)nc3n3c2sc2ccccc23)cn1`, the nucleolar normality score rises from 0.0738 ± 0.013 to 0.107 ± 0.0069.

Going from `CC(C)C[C@H](NC(=O)[C@H](CCc1ccccc1)NC(=O)CN1CCOCC1)C(=O)N[C@@H](Cc1ccccc1)C(=O)N[C@@H](CC(C)C)C(=O)[C@@]1(C)CO1` [Carfilzomib] to `COC[C@H](NC(=O)c1cnc(C)s1)C(=O)N[C@@H](COC)C(=O)N[C@@H](Cc1ccccc1)C(=O)[C@@]1(C)CO1` [Oprozomib], the nucleolar normality score rises from 0.328 ± 0.027 to 0.449 ± 0.043.

First: CC(C)c1cc(C(=O)N2Cc3ccc(CN4CCN(C)CC4)cc3C2)c(O)cc1O [Onalespib]
Second: CN1CC[C@H](c2c(O)cc(O)c3c(=O)cc(-c4ccccc4Cl)oc23)[C@H](O)C1 [Flavopiridol]
The nucleolar normality score of the first is higher: 0.294 ± 0.019 for the first, 0.202 ± 0.03 for the second.

First: C=CCNC1=C2C[C@@H](C)C[C@H](OC)[C@H](O)[C@@H](C)/C=C(\C)[C@H](OC(N)=O)[C@@H](OC)/C=C\C=C(/C)C(=O)NC(=CC1=O)C2=O
Second: COc1cccc2c1C(=O)c1c(O)c3c(c(O)c1C2=O)C[C@@](O)(C(=O)CO)C[C@@H]3O[C@H]1C[C@H](N)[C@H](O)[C@H](C)O1 [Doxorubicin]
The nucleolar normality score of the first is higher: 0.306 ± 0.0062 for the first, 0.129 ± 0.025 for the second.

Going from `CCc1cnn2c(NCc3ccc[n+]([O-])c3)cc(N3CCCC[C@H]3CCO)nc12` [Dinaciclib] to `Cc1nc(-c2cn3c(n2)-c2ccc(-c4cnn(C(C)(C)C(N)=O)c4)cc2OCC3)n(C(C)C)n1` [Taselisib], the nucleolar normality score rises from 0.242 ± 0.0091 to 0.347 ± 0.013.

First: CC(C)n1nc(-c2ccc3oc(N)nc3c2)c2c(N)ncnc21 [Sapanisertib]
Second: CC(C)c1c2cc(-c3ccnc(NC4CCC(NC5CCOCC5)CC4)n3)ccc2nn1C (configuration not stated)
The nucleolar normality score of the first is higher: 0.418 ± 0.049 for the first, 0.317 ± 0.025 for the second.
